# Screening data: PubChem, University of Kansas High Throughput Screening Laboratory
# mHTT-CaM PPI inh – mutant huntingtin-calmodulin interaction inhibitors – biochemical, AlphaScreen, primary screen; 3.6% of 190,000 active; AlphaScreen His-mHTT/GST-CaM binding, luminescence; inhibition, % at 15 µM; P42858
# Pf apPOL block – Pf-apPOL inhibitors, biochemical, fluorescence. Recombinant Pf-apPOL, molecular beacon fluorescence, 1.5 h. Plasmodium falciparum apicoplast DNA polymerase (apPOL). 0.25% of 210,000 active. inhibition, % at 10 µM
# Numbers stand for hits; n = inactive; x = no result given; ! = not active in a repeat. Compounds with a hit are over-represented: about 3.6% of the library has one in this group of screens. Rule as the data show it: active = inhibition above about 50%; inactive = the rest.
SMILES,mHTT-CaM PPI inh,Pf apPOL block
O=C(Nc1nccs1)C1CCN(C(=O)c2cccc(C(F)(F)F)c2)CC1,n,n
O=C(NCC(c1ccsc1)N1CCCC1)c1ccccc1F (configuration not stated),n,n
O=[N+]([O-])c1cc(Nc2ccccc2)c(C=Nc2ccccc2)c([N+](=O)[O-])c1,51,n
N#Cc1c(N)nc2sc(C(=O)c3ccc(Cl)cc3)c(N)c2c1-c1ccc(O)cc1,83,n
O=C(NCc1ccc(Cl)cc1)c1cn2c(n1)COCC2,n,n
COc1ccc(/C=C2\C(=O)Nc3ccc(Br)cc32)cc1OC,90.0,n
Cn1nc(C(=O)NCc2ccccc2)c2c1CCN(C(=O)c1ccc(F)cc1)C2,n,n
Fc1ccc(NCc2nc3ccccc3n2Cc2ccccc2)cc1,50,n
Cc1cc(O)c(C(=O)C=Cc2ccc(N(C)C)cc2)c(=O)o1,n,n
COc1ccc(-n2nc3c(c2NC(=O)C(C)Oc2ccccc2)CS(=O)(=O)C3)cc1 (configuration not stated),n,n
COc1cccc(C(=O)N2CCN(c3cc(Cl)ccc3C)CC2)c1OC,100.2,n
CC1C(=O)N2CCCc3cc(NC(=O)C(=O)NCCc4c[nH]c5ccccc45)cc1c32 (configuration not stated),76,n
O=S1(=O)N[C@@H](Cc2ccccc2)COc2cccc(N3CCN(Cc4ccccc4F)CC3)c21,88.9,n
N#CC1=C(N)OC2=C(CC/C2=C\c2ccc(F)cc2)C1c1ccc(F)cc1 (configuration not stated),77.0,n
CCN1CCN(Cc2ccc(N(CC)CC)cc2)CC1,69,n
COc1ccc(C(=O)Nc2ccc(Cl)cc2Cl)cc1,n,n
CNc1cc(Nc2cccc(C)c2)c2c3c(onc13)-c1ccccc1C2=O,89.0,n
Cc1ccccc1Cn1c(CN2CCC(C(=O)NCc3ccco3)CC2)cc2ccccc21,86,n
O=C(CN1C(=O)C(c2ccccc2)=NC12CCCCCC2)Nc1ccccc1,n,n
CCCCOc1cccc(NC(=O)CSc2cccc3cccnc23)c1,n,n
COc1ccc(Nc2c([N+](=O)[O-])c(=O)n(C)c3ccccc23)cc1,n,n
S=C1NC2(CCCC2)NN1c1ccccc1,x,n
COc1ccc2nc(N3CCCC(C(=O)NC4CCCCC4)C3)sc2c1 (configuration not stated),n,n
CCOc1ccc(-c2cn(-c3ccc(OCC)cc3)c(=O)[nH]2)cc1,n,n
CC(C)(C)N1Cc2nnn(Cc3ccccc3)c2-c2cc(F)ccc2S1(=O)=O,n,n
SMILES,mHTT-CaM PPI inh,Pf apPOL block
O=C1S/C(=C\c2ccco2)C(=O)N1CN1CCCCC1,n,n
Cc1nc(-c2cccc(NC(=O)C(c3ccccc3)n3cccc3)c2)cs1 (configuration not stated),67,n
CC(C)OCCCNC(=O)NC1(C(F)(F)F)Oc2cc(Cl)c(Cl)cc2O1,n,n
COc1ccc(NCc2ccc(C)cc2C)cc1OC,83,n
COc1cc(OC)cc(N2CCN(Cc3ccccc3)C(C)C2=O)c1 (configuration not stated),n,n
Brc1ccc(C2Oc3ccccc3C3CC(c4cccs4)=NN32)o1 (configuration not stated),100,n
Cc1sc(NC(=O)c2ccco2)c(C(c2cccnc2)N2CCN(c3ccccc3)CC2)c1C (configuration not stated),n,n
CCOc1ccccc1NC(=O)C1c2ccccc2C(=O)N2CCc3ccccc3C12 (configuration not stated),n,n
Cc1ccc(C(O)C#CC(O)(c2ccccc2)c2ccccc2)o1 (configuration not stated),57.5,n
CC1(C)CC(=O)C2=C(C1)Nc1nnnn1C2c1ccccc1F (configuration not stated),n,n
O=C1CCCC(=O)N1c1ccc(N2CCc3ccccc3C2)c([N+](=O)[O-])c1,n,n
CC(C)(Oc1ccc(Cl)cc1)C(=O)N1CCN(c2cccc(Cl)c2)CC1,n,n
Cc1cc(C)c(S(=O)(=O)N=C2C=CC(=O)C=C2)cc1C,n,n
CC(C)n1c(CC2CCN(C(=O)c3cc(-c4cccs4)[nH]n3)C2)nc2cccnc21 (configuration not stated),n,n
CCc1nc(-c2ccc(C(=O)N3CCc4ccccc4C3)cc2)cs1,60,n
Cc1nc(Nc2ccc(F)cn2)sc1C(=O)N1CCc2ccccc2C1,64.6,n
Cc1ccnc(SCc2cc(=O)c(OC(=O)Cc3ccc([N+](=O)[O-])cc3)co2)n1,88,n
O=[N+]([O-])c1cccc(C=Nc2nc3c(s2)CCCC3)c1,n,n
O=[N+]([O-])c1ccc(Nc2nc(-c3ccncc3)cs2)cc1,n,n
COc1ccc(NC(=O)CSc2cccc3cccnc23)cc1,53.1!,n
c1ccc(-c2cccs2)nc1,x,n
CC(C)C[C@@H](COCc1cccc(C(F)(F)F)c1)N1CCN(C(=O)c2ccc(C(F)(F)F)cc2)CCC1=O,89,n
Cc1ccc(N2COc3ccc(Br)cc3C2)cc1,73,n
c1ccc(CCNc2ccncn2)nc1,n,x
CS(=O)(=O)N1CCCC1C(=O)N(Cc1ccccc1)c1nc2c(Cl)cccc2s1 (configuration not stated),n,n
SMILES,mHTT-CaM PPI inh,Pf apPOL block
Cc1cc(C)cc(C(=O)Nc2c3c(nn2-c2ccccc2C)CSC3)c1,n,n
COc1ccc(OCC(O)CN2CCN(c3ccc(OC)cc3)CC2)cc1 (configuration not stated),n,n
Cc1ccc(C)c(N2CCN(C(=O)c3ccc4c(c3)nc3n4CCCC3)CC2)c1,84.5,n
CCCc1ccc(S(=O)(=O)N2CC=C(c3cn(C(C)C)c4ncccc34)CC2)cc1,n,n
O=C(Nc1cccc(Cl)c1)C1CCc2nc(N3CCOCC3)ncc2C1 (configuration not stated),n,n
CC(C)(Oc1ccc(Cl)cc1)C(=O)NCCN1CCOCC1,n,n
O=C1CC(Nc2ccc(I)cc2)C(=O)N1c1ccccc1 (configuration not stated),n,n
COC(=O)C1CN(Cc2ccc(C)cc2)CCS(=O)(=O)N1Cc1cn(Cc2ccc(F)cc2)nn1 (configuration not stated),n,n
Cc1cccc(NC(=O)NCc2ccnc(N3CCSCC3)c2)c1C,n,n
O=C(COc1ccc(F)cc1)N1CCC(CCOc2ccncc2)CC1,n,n
COc1ccc(CN2CCN(C/C=C/c3ccccc3)CC2)cc1OC,n,n
COc1ccc(-c2c(-c3ccc(O)cc3O)n[nH]c2C)cc1,n,n
COC(=O)c1cn(Cc2ccc(OC)c(F)c2)nc1S(=O)(=O)N1CCCCC1,n,n
